Measured values: the supplement of paper PMC9262897, “Low-cost anti-mycobacterial drug discovery using engineered E. coli” (Nature Communications, 2022)
Structures can show the parent of a compound that is named as a salt. ± gives the standard deviation of the averaged measurements.

Assays:
Assay in all cases: growth (OD600 after 10 h); higher = more growth (less inhibition)
[1] = system: E. coli TESEC Alr+ wild-type control; details: compound 0.1 mM; raw OD600 reference: median of DMSO wells 0.241, cell-free background 0.041
Protocol: (§1)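 TESEC Mtb Alr E. coli, or the Alr+ wild-type control, in 384-well plates with Prestwick library compounds at 0.1 mM and 1% DMSO, across arabinose induction levels of 1E3 to 1E7 nM. Growth is read as OD600 after 10 h at 37 °C in triplicate biological replicates.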

E. coli TESEC Mtb Alr [2] = details: compound 0.1 mM
Protocol: as §1

E. coli TESEC Mtb Asd = details: compound 0.1 mM
Protocol: (§2)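 TESEC E. coli strains in which the native enzyme is deleted and replaced by arabinose-inducible Mtb Asd, DapB, CysH or TrpD, each grown in its selective medium. Strains were screened against the Prestwick library at 0.1 mM and 1% DMSO in 384-well format at low and high arabinose induction. Growth is read as OD600 after 10 h in triplicate.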

E. coli TESEC Mtb DapB = details: compound 0.1 mM
Protocol: as §2

[3] = system: E. coli TESEC Alr+ wild-type control; details: compound 0.1 mM; raw OD600 reference: median of DMSO wells 0.49, cell-free background 0.052
Protocol: (§3)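 TESEC Mtb Alr E. coli (ΔaraC ΔtolC ΔentC Δalr ΔdadX, arabinose-inducible Mtb Alr) or the Alr+ wild-type control strain, grown in defined M9-fructose medium without D-alanine in 96-well plates with Prestwick library compounds at 0.1 mM and 1% DMSO. Low Alr induction is 0.1 µM arabinose and high induction is 10 mM arabinose.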

E. coli TESEC Mtb Alr [4] = details: compound 0.1 mM; remark: listed apart in the source
Protocol: as §3

[5] = arabinose 1000 nM, raw OD600 reference: median of DMSO wells 0.294, cell-free background 0.041
[6] = arabinose 10000 nM, raw OD600 reference: median of DMSO wells 0.264, cell-free background 0.041
[7] = arabinose 100000 nM, raw OD600 reference: median of DMSO wells 0.201, cell-free background 0.041
[8] = arabinose 1000000 nM, raw OD600 reference: median of DMSO wells 0.193, cell-free background 0.041
[9] = arabinose 10000000 nM, raw OD600 reference: median of DMSO wells 0.146, cell-free background 0.041
[10] = arabinose induction (level): High, raw OD600 reference: median of DMSO wells 0.331, cell-free background 0.041
[11] = arabinose induction (level): Low, raw OD600 reference: median of DMSO wells 0.417, cell-free background 0.041
[12] = arabinose induction (level): High, raw OD600 reference: median of DMSO wells […], cell-free background 0.041
[13] = arabinose induction (level): Low, raw OD600 reference: median of DMSO wells 0.227, cell-free background 0.041
[14] = arabinose 100 nM, raw OD600 reference: median of DMSO wells 0.413, cell-free background 0.052
[15] = arabinose 10000000 nM, raw OD600 reference: median of DMSO wells […], cell-free background 0.052

Row | Structure (SMILES) | growth [1] | growth (E. coli TESEC Mtb Alr [2]; [5]) | growth (E. coli TESEC Mtb Alr [2]; [6]) | growth (E. coli TESEC Mtb Alr [2]; [7]) | growth (E. coli TESEC Mtb Alr [2]; [8]) | growth (E. coli TESEC Mtb Alr [2]; [9]) | growth (E. coli TESEC Mtb Asd; [10]) | growth (E. coli TESEC Mtb Asd; [11]) | growth (E. coli TESEC Mtb DapB; [12]) | growth (E. coli TESEC Mtb DapB; [13]) | growth [3] | growth (E. coli TESEC Mtb Alr [4]; [14]) | growth (E. coli TESEC Mtb Alr [4]; [15])
1 | O=C(O)COC(=O)Cc1ccccc1Nc1c(Cl)cccc1Cl [Aceclofenac] | 0.154 ± 0.0035 | 0.205 ± 0.019 | 0.223 ± 0.015 | 0.12 ± 0.007 | 0.141 ± 0.0064 | 0.132 ± 0.012 | 0.205 ± 0.026 | 0.263 ± 0.011 | 0.156 ± 0.0075 | 0.176 ± 0.028 | 0.424 ± 0.0057 | 0.352 ± 0.034 | 0.244 ± 0.015
2 | CCCOc1ccc(C(=O)OCCN(CC)CC)cc1N [Proparacaine hydrochloride] | 0.228 ± 0.0033 | 0.308 ± 0.017 | 0.268 ± 0.013 | 0.196 ± 0.0096 | 0.17 ± 0.0027 | 0.153 ± 0.0029 | 0.46 ± 0.0053 | 0.426 ± 0.025 | 0.187 ± 0.0041 | 0.231 ± 0.021 | 0.469 ± 0.043 | 0.408 ± 0.017 | 0.354 ± 0.024
3 | CCOC(=O)C1=C(C)NC(C)=C(C(=O)OC)C1c1cccc(Cl)c1Cl (stereo not given) [Felodipine] | 0.0763 ± 0.012 | 0.0729 ± 0.024 | 0.0553 ± 0.0007 | 0.0562 ± 0.0017 | 0.0517 ± 0.00035 | 0.0625 ± 0.0023 | 0.0579 ± 0.0044 | 0.0538 ± 0.002 | 0.07363 ± 0.0005 | 0.0792 ± 0.032 | 0.0917 ± 0.0035 | 0.3 ± 0.099 | 0.0862 ± 0.0057
4 | CC=C(C)C(=O)OC1C(OC(C)=O)C2(CO)C(O)CC3(C)C(=CCC4C5(C)CCC(OC6OC(C(=O)O)C(OC7OC(CO)C(O)C(O)C7O)C(O)C6OC6OC(CO)C(O)C(O)C6O)C(C)(CO)C5CCC43C)C2CC1(C)C (stereo not drawn) [Beta-Escin] | 0.289 ± 0.0075 | 0.333 ± 0.0081 | 0.24 ± 0.0056 | 0.366 ± 0.011 | 0.151 ± 0.0075 | 0.226 ± 0.01 | 0.271 ± 0.026 | 0.342 ± 0.048 | 0.329 ± 0.018 | 0.323 ± 0.0085 | 0.438 ± 0.02 | 0.438 ± 0.018 | 0.392 ± 0.011
5 | Cc1cccc(Nc2ccncc2S(=O)(=O)NC(=O)NC(C)C)c1 [Torsemide] | 0.222 ± 0.005 | 0.29 ± 0.012 | 0.257 ± 0.019 | 0.168 ± 0.012 | 0.17 ± 0.0046 | 0.16 ± 0.0021 | 0.228 ± 0.029 | 0.353 ± 0.095 | 0.197 ± 0.021 | 0.26 ± 0.019 | 0.477 ± 0.021 | 0.403 ± 0.016 | 0.326 ± 0.025
6 | C[C@@H]1NC(=O)NC1=O [Methylhydantoin-5-(L)] | 0.236 ± 0.0048 | 0.292 ± 0.012 | 0.274 ± 0.005 | 0.182 ± 0.017 | 0.186 ± 0.0047 | 0.1457 ± 0.0013 | 0.427 ± 0.024 | 0.44 ± 0.036 | 0.192 ± 0.013 | 0.245 ± 0.022 | 0.49 ± 0.056 | 0.411 ± 0.016 | 0.352 ± 0.014
7 | COc1cc([S+](C)[O-])ccc1-c1nc2cccnc2[nH]1 (stereo not given) [Sulmazole] | 0.227 ± 0.0056 | 0.282 ± 0.023 | 0.264 ± 0.0096 | 0.161 ± 0.027 | 0.2 ± 0.0059 | 0.1223 ± 0.00055 | 0.231 ± 0.039 | 0.387 ± 0.049 | 0.18 ± 0.0052 | 0.209 ± 0.0037 | 0.4254 ± 0.0034 | 0.392 ± 0.0053 | 0.342 ± 0.034
8 | CN1[C@@H]2CC[C@H]1C[C@@H](OC(c1ccccc1)c1ccccc1)C2 [Benztropine mesylate] | 0.1702 ± 0.0017 | 0.219 ± 0.0061 | 0.289 ± 0.037 | 0.165 ± 0.0036 | 0.133 ± 0.0073 | 0.166 ± 0.0023 | 0.137 ± 0.018 | 0.253 ± 0.076 | 0.166 ± 0.0063 | 0.201 ± 0.011 | 0.487 ± 0.029 | 0.4104 ± 0.0035 | 0.288 ± 0.0043
9 | O=C(O)[C@H]1/C(=C/CO)O[C@@H]2CC(=O)N21 [Clavulanate potassium salt] | 0.155 ± 0.0016 | 0.0502 ± 0.0035 | 0.0477 ± 0.0036 | 0.0582 ± 0.0016 | 0.195 ± 0.0057 | 0.0991 ± 0.0015 | 0.535 ± 0.033 | 0.387 ± 0.062 | 0.182 ± 0.0081 | 0.164 ± 0.012 | 0.04737 ± 0.00042 | 0.0839 ± 0.04 | 0.101 ± 0.017
10 | CCOC(=O)O[C@]1(C(=O)COC(=O)CC)CC[C@H]2[C@@H]3CCC4=CC(=O)C=C[C@]4(C)[C@H]3[C@@H](O)C[C@@]21C [Prednicarbate] | 0.201 ± 0.0033 | 0.268 ± 0.0098 | 0.271 ± 0.0029 | 0.269 ± 0.025 | 0.199 ± 0.012 | 0.174 ± 0.013 | 0.438 ± 0.024 | 0.37 ± 0.053 | 0.193 ± 0.008 | 0.237 ± 0.026 | 0.38 ± 0.015 | 0.401 ± 0.0095 | 0.28 ± 0.027
11 | COC(=O)C1=C(C#N)NC(C)=C(C(=O)OC(C)C)C1c1cccc([N+](=O)[O-])c1 (stereo not given) [Nilvadipine] | 0.148 ± 0.0031 | 0.203 ± 0.014 | 0.2569 ± 0.001 | 0.164 ± 0.014 | 0.0883 ± 0.002 | 0.149 ± 0.033 | 0.16 ± 0.0063 | 0.325 ± 0.029 | 0.208 ± 0.019 | 0.214 ± 0.015 | 0.212 ± 0.16 | 0.429 ± 0.0067 | 0.06 ± 0.0039
12 | COc1ccc(CN(CCN(C)C)c2ccccn2)cc1 [Pyrilamine maleate] | 0.2136 ± 0.002 | 0.269 ± 0.018 | 0.263 ± 0.0074 | 0.179 ± 0.008 | 0.154 ± 0.0054 | 0.135 ± 0.0052 | 0.206 ± 0.052 | 0.426 ± 0.034 | 0.188 ± 0.017 | 0.211 ± 0.029 | – | 0.3958 ± 0.0033 | 0.321 ± 0.015
13 | COC1=C(OC)C(=O)C(CCCCCCCCCCO)=C(C)C1=O [Idebenone] | 0.0426 ± 0.0005 | 0.0428 ± 0.0023 | 0.0413 ± 0.00026 | 0.0466 ± 0.0041 | 0.04233 ± 0.0004 | 0.0482 ± 0.0015 | 0.0516 ± 0.0016 | 0.0501 ± 0.0007 | 0.0884 ± 0.057 | 0.066 ± 0.0091 | – | 0.139 ± 0.087 | 0.0513 ± 0.001
14 | CCCCN1CCCCC1C(=O)Nc1c(C)cccc1C (stereo not given) [Bupivacaine hydrochloride] | 0.2359 ± 0.0017 | 0.301 ± 0.0072 | 0.247 ± 0.0053 | 0.21 ± 0.0045 | 0.167 ± 0.0039 | 0.157 ± 0.0046 | 0.257 ± 0.046 | 0.418 ± 0.025 | 0.187 ± 0.013 | 0.266 ± 0.047 | 0.489 ± 0.051 | 0.409 ± 0.01 | 0.339 ± 0.014
